{
  "source": "PubChem BioAssay AID2803",
  "about": "(The Scripps Research Institute Molecular Screening Center, 2010)",
  "note": "Hit rate of the full screen: of about 2,000 compounds, about 1,300 (65%) were called active. Rule as the data show it: active = inhibition above about 43%; inactive = the rest. So high a share suggests a set chosen from earlier hits. These entries were drawn from the full list.",
  "data": [
    {"target": "Prolyl endopeptidase-like (Homo sapiens) (UniProt Q4J6C6)", "sequence (Q4J6C6 whole entry, looked up)": "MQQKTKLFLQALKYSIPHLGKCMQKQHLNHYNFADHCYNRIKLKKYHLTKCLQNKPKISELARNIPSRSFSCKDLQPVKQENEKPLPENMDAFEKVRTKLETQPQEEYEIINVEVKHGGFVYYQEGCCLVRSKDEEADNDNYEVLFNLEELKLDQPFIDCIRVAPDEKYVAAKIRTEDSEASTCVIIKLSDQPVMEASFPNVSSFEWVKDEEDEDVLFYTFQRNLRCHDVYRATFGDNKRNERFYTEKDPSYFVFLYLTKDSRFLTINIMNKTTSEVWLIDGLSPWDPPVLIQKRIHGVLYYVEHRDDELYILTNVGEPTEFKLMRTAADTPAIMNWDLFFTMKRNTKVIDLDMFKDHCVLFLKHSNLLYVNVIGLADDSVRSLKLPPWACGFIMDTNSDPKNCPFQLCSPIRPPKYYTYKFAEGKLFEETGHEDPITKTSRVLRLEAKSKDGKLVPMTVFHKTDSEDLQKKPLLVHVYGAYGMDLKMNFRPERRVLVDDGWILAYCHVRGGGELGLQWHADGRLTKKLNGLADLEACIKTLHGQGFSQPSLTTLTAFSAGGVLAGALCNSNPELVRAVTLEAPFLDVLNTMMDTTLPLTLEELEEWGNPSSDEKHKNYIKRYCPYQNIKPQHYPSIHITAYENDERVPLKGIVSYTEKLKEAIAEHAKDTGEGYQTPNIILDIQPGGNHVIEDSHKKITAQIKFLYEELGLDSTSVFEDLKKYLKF", "test": "human PREPL enzyme inhibitors, confirmation, biochemical, fluorescence polarization (AID 2803);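 also: 0% = protein with DMSO and 100% = wells lacking protein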", "details": "recombinant PREPL, fluorescence polarization activity probe; at 5.96 µM; stronger effect = higher value", "values": [
      {"smiles": "CCN1C(=O)/C(=C\\N2CCN(c3ccccc3)CC2)SC1=S", "inhibition": "54.7% (active)"},
      {"smiles": "O=C(N/N=C/c1cccnc1)c1cc2ccccc2cc1O", "inhibition": "5.89% (inactive)"},
      {"smiles": "Nc1ccc(Nc2ccccc2)cc1", "inhibition": "29.3% (inactive)"},
      {"smiles": "Cc1ccc(Nc2ccccc2N)cc1", "inhibition": "32.1% (inactive)"},
      {"smiles": "COC(=O)Cc1nc2ccccc2[nH]1", "inhibition": "7.22% (inactive)"},
      {"smiles": "CCN1/C(=C/c2ccc3ccc(C)cc3[n+]2CC)Sc2ccccc21", "inhibition": "52.8% (active)"},
      {"smiles": "Cc1ccc(OCC(=O)Nc2ccc(N3CCN(C(=O)c4ccco4)CC3)cc2)c(C)c1", "inhibition": "52.6% (active)"},
      {"smiles": "Cc1ccc(NS(=O)(=O)c2ccc(N/N=C/c3ccccc3OCC(=O)O)c([N+](=O)[O-])c2)c(C)c1", "inhibition": "46.4% (active)"},
      {"smiles": "CC(C)CCNc1nc(N2CCCC2)c2c(c1C#N)CCN(C)C2", "inhibition": "49% (active)"},
      {"smiles": "CC(=O)Nc1ccc(S(=O)(=O)Nc2ccc(N3CCCCC3)cc2)cc1", "inhibition": "46.4% (active)"},
      {"smiles": "O=C(NCc1ccccn1)c1ccc2nc(-c3ccco3)c(-c3ccco3)nc2c1", "inhibition": "39.2% (inactive)"},
      {"smiles": "O=C1N[C@H](Cc2c[nH]c3ccccc23)COC(=O)[C@H](Cc2ccc(F)cc2)C/C=C\\C[C@H]1CC(=O)N(CCO)Cc1ccccc1", "inhibition": "34.5% (inactive)"},
      {"smiles": "Cc1ccc(N2CCN(C3=NC(=O)/C(=C\\c4cccs4)S3)CC2)cc1", "inhibition": "44.4% (active)"},
      {"smiles": "Cc1nc([N+](=O)[O-])nn1C12CC3CC(CC(Br)(C3)C1)C2", "inhibition": "8.94% (inactive)"},
      {"smiles": "CCOc1ccc2nc(N3CCCN(C(=O)Nc4ccccc4C)CC3)c(C#N)cc2c1", "inhibition": "43.9% (active)"},
      {"smiles": "CCC(CO)Oc1cc(NCc2ccccc2)c2ncn(C3CCCC3)c2c1", "note": "(stereo unspecified)", "inhibition": "12% (inactive)"},
      {"smiles": "O=C1c2ccccc2C(=O)c2c1cccc2N1CCN(C/C=C/c2ccccc2)CC1", "inhibition": "80.7% (active)"},
      {"smiles": "COc1ccc2cc1Oc1ccc(cc1)C[C@H]1c3cc(c(OC)cc3CCN1C)Oc1c(O)c(OC)cc3c1[C@H](C2)N(C)CC3", "inhibition": "55.2% (active)"},
      {"smiles": "O=C(c1cc(C(=O)N2CCN(c3ccc(F)cc3)CC2)cc([N+](=O)[O-])c1)N1CCN(c2ccc(F)cc2)CC1", "inhibition": "47.8% (active)"},
      {"smiles": "CN1CCN(c2ccc(NC(=O)COc3ccc(Cl)cc3Cl)cc2)CC1", "inhibition": "58% (active)"},
      {"smiles": "CCN1/C(=C\\c2ccc3ccccc3[n+]2CC)Sc2cc(C)ccc21", "inhibition": "61.6% (active)"},
      {"smiles": "N#C/C(=C/c1ccc(N2CCCCC2)o1)C(=O)NCCc1c[nH]c2ccccc12", "inhibition": "78.5% (active)"},
      {"smiles": "COc1cc2c(cc1O)[C@H](Cc1ccc(Oc3cc(C[C@@H]4NCCc5cc(OC)c(O)cc54)ccc3O)cc1)NCC2", "inhibition": "37.1% (inactive)"},
      {"smiles": "CC1CCN(C(=O)c2ccc3c(c2)NC(=O)CN3)CC1", "inhibition": "12.2% (inactive)"},
      {"smiles": "Oc1ccc2ccccc2c1N=Nc1nccs1", "inhibition": "40.4% (inactive)"},
      {"smiles": "COc1ccc(NC(C)=O)cc1NC(=O)CN1CCN(C2c3ccccc3-c3ccccc32)CC1", "inhibition": "37.7% (inactive)"},
      {"smiles": "C[C@@H](CN1CCC[C@H]1CN1C(N)=NC[C@@H]1Cc1ccccc1)N1C[C@@H](Cc2ccccc2)N(CCCC2CCCC2)C1=N", "inhibition": "42.6% (inactive)"},
      {"smiles": "Cc1ccc(C2CC(c3cccc(C)c3)n3nc(N)nc3N2)cc1", "note": "(stereo unspecified)", "inhibition": "53.7% (active)"},
      {"smiles": "COC(=O)[C@H]1[C@H]2C[C@H]3c4[nH]c5ccccc5c4CCN3C[C@@H]2CC[C@@H]1O", "inhibition": "22.4% (inactive)"},
      {"smiles": "CC(C)n1cnc2c(NCc3ccccc3)cc(OCC3CCN(C)CC3)cc21", "inhibition": "54.1% (active)"},
      {"smiles": "CC(C)(C)Nc1nc(-c2ccccn2)nc2ccccc12", "inhibition": "62.5% (active)"},
      {"smiles": "CCN(CC)c1ccc2cc(C(N)=O)/c(=N\\NC(=O)c3ccncc3)oc2c1", "inhibition": "56.2% (active)"},
      {"smiles": "C[N+](C)(CCCCCC[N+](C)(C)CCCN1C(=O)c2cccc3cccc(c23)C1=O)CCCN1C(=O)c2cccc3cccc(c23)C1=O", "inhibition": "56% (active)"},
      {"smiles": "Cn1c(CCN2CCCCCC2)nc2cc(NC(=O)Nc3ccccc3)ccc21", "inhibition": "38.1% (inactive)"},
      {"smiles": "CC[C@@H](C)[C@@H]1CN([C@@H](C)CN2CCC[C@H]2CN2C(N)=NC[C@H]2C(C)C)C(=N)N1CCc1ccc(Cl)c(Cl)c1", "inhibition": "66.1% (active)"},
      {"smiles": "CC(=O)N1CCN(c2ccc(NCc3ccc(C(C)C)cc3)cc2)CC1", "inhibition": "61.9% (active)"},
      {"smiles": "Oc1c(CN2CCCC2)cc(COCc2ccccc2)c2cccnc12", "inhibition": "69.6% (active)"},
      {"smiles": "COc1ccc2cc(C(=O)C3CCCN(C(=O)c4sc(C)nc4C)C3)ccc2c1", "note": "(stereo unspecified)", "inhibition": "31.8% (inactive)"},
      {"smiles": "O=C1N=C(N2CCc3ccccc3C2)S/C1=C\\c1ccc(O)cc1", "inhibition": "48.4% (active)"},
      {"smiles": "COCCN(CCOC)c1nc(N)c2c(N)nc3c(c2c1C#N)CC(=O)N3Cc1ccc(Cl)cc1", "inhibition": "19.2% (inactive)"},
      {"smiles": "C#CCOCCOCCOCCNc1nc(N2CCN(C(=O)CCCCCCCCCCNC(=O)Cn3cc(CCCCCN)nn3)CC2)nc(N2CCN(C(=O)CCCCCCCCCCNC(=O)[C@H](CO)n3cc(CCCSC)nn3)CC2)n1", "inhibition": "63.1% (active)"},
      {"smiles": "CNCC[C@H](Oc1ccc(C(F)(F)F)cc1)c1ccccc1", "inhibition": "55.1% (active)"},
      {"smiles": "Nc1c(C(=O)c2cccs2)sc2nsc(SCCN3CCCCC3)c12", "inhibition": "54.6% (active)"},
      {"smiles": "O=C(OCC(=O)N1CCN(c2ccccc2)CC1)c1ccc([N+](=O)[O-])s1", "inhibition": "22.6% (inactive)"},
      {"smiles": "O=C(NNc1c2ccccc2nc2ccccc12)c1cc2ccccc2cc1O", "inhibition": "23.9% (inactive)"},
      {"smiles": "Cc1ccccc1OCC(=O)Nc1ccc(N2CCN(C(=O)C(C)C)CC2)c(Cl)c1", "inhibition": "42.7% (inactive)"}
    ]}
  ]
}
